Results from PubChem BioAssay AID651717 (Broad Institute, 2012).
The campaign covered roughly 1,200 compounds. About 950 (79%) were called active. The set was probably picked from earlier hits. The list is a sample of the results. Results with a measured potency or affinity are listed apart. Values without a mark were called inactive.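 The calls were made as follows: active = signal rises and fitted curve reaches 40% activity at or below the top valid tested dose, in every replicate test; inconclusive = replicate tests give mixed calls; inactive = the rest, including activity in the opposite direction.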

Test: compounds raising Bmi1 reporter signal – mouse embryonic stem cells, luciferase, cherry-pick, esBAF inhibitor project, dose response (AID 651717);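 also: luciferase knocked into Bmi1 locus with EF-1a renilla as cell number control; rising ratio signals esBAF inhibition which derepresses Bmi1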
Conditions: mESC Bmi1-luciferase reporter, firefly/renilla ratio, 24 h, active compounds read high; at 35 µM unless noted

SMILES	max activity
Cc1ccc(S(=O)(=O)Nc2cccc3c2O[C@@H](CN(C)C(=O)Nc2ccc4c(c2)OCO4)[C@@H](C)CN([C@@H](C)CO)C3=O)cc1	-17.3%
CC(=O)N(C)c1ccc(NCc2cc(=O)oc3cc(C)c(O)cc23)cc1	19.2%
COc1ccc2cc(C(=O)c3ccccc3)c(=O)oc2c1	32.6% [at 4.2 µM]
C[C@@H]1CN([C@@H](C)CO)C(=O)c2cc(NC(=O)Nc3ccc4c(c3)OCO4)ccc2O[C@@H](C)CCCCO[C@@H]1CN(C)S(=O)(=O)c1cn(C)cn1	-11% [at 0.5 µM]
CC1CCN(c2ccc3c(c2)S(=O)(=O)c2cccc(C(=O)NCc4ccc(F)cc4)c2C3=O)CC1	27.9%
Cc1ccc(S(=O)(=O)Nc2cccc3c2O[C@H](CN(C)C(=O)Nc2ccc4c(c2)OCO4)[C@H](C)CN([C@H](C)CO)C3=O)cc1	-21.3%
CCC(SC1=Nc2ccccc2C2=NC(CC(C)C)C(=O)N12)C(=O)Nc1ccc2c(c1)OCO2 (stereo not given)	-19.3%
CN(C)c1ccc(C(=O)Nc2cccc(S(=O)(=O)N3CCCC3)c2)cc1	25% [at 16 µM]
Cc1ccc(S(=O)(=O)N(C)C[C@H]2OCCCC[C@H](C)Oc3ccc(NC(=O)Nc4ccc5c(c4)OCO5)cc3C(=O)N([C@H](C)CO)C[C@H]2C)cc1	10.8% [at 16 µM]
C[C@H](CO)N1C[C@H](C)[C@@H](CN(C)C(=O)Nc2ccc3c(c2)OCO3)OCCCC[C@H](C)Oc2ccc(NC(=O)c3ccncc3)cc2C1=O	-9% [at 0.26 µM]
C[C@H]1CN([C@@H](C)CO)C(=O)Cc2cc(NC(=O)Nc3ccc4c(c3)OCO4)ccc2O[C@H]1CN(C)Cc1ccccc1	12.3% [at 8 µM]
C[C@H]1CN([C@@H](C)CO)C(=O)Cc2cc(NC(=O)Nc3ccc4c(c3)OCO4)ccc2O[C@@H]1CN(C)Cc1ccccc1	-4.95% [at 2.1 µM]
CCn1c(=N)n(CC(=O)c2ccc(Br)s2)c2ccccc21	15.9%
CN(C)c1ccc(-c2nnn(Cc3ccccc3Br)n2)cc1	-12.5%
CCOC(=O)c1cc(-c2sc(NC(=O)c3ccccc3)nc2C)n(-c2ccc(Br)cc2)n1	24%
O=C(c1ccc2ccccc2c1O)N1CCCCC1	-23.4%
C[C@@H]1CN([C@@H](C)CO)C(=O)c2cc(NS(=O)(=O)c3ccc(F)cc3)ccc2O[C@H]1CN(C)C(=O)Nc1ccc2c(c1)OCO2	-5.95% [at 0.5 µM]
Cc1ccc(S(=O)(=O)NCc2ccccc2)cc1C(=O)NC1CCC(C)CC1 (stereo not given)	29.1% [at 4.2 µM]
CN(C)Cc1c(C(=O)N/N=C/c2ccccc2OCc2c(F)cccc2Cl)nnn1-c1nonc1N	19.7% [at 4.2 µM]
C[C@H](CO)N1C[C@H](C)[C@@H](CN(C)S(=O)(=O)c2cn(C)cn2)OCCCC[C@H](C)Oc2ccc(NC(=O)Nc3ccc4c(c3)OCO4)cc2C1=O	18.2%
C[C@H]1CCCCO[C@@H](CN(C)C(=O)Nc2ccccc2)[C@@H](C)CN([C@@H](C)CO)C(=O)c2cc(NC(=O)Nc3ccc4c(c3)OCO4)ccc2O1	11.1% [at 4.2 µM]
O=C(O)C/C(=C\c1cc(Br)cs1)c1nc2ccccc2o1	31.8%

SMILES	max activity
Cc1cccc(N2CCN(C(=O)c3ccc4nc(N5CCCCC5)sc4c3)CC2)c1C	-28.5%
O=C(CSc1nnc(Nc2ccccc2F)s1)Nc1cccc(S(=O)(=O)N2CCCCC2)c1	20.6% [at 16 µM]
C[C@H](CO)N1C[C@H](C)[C@@H](CN(C)Cc2ccncc2)Oc2c(NC(=O)Nc3ccc4c(c3)OCO4)cccc2C1=O	39.5% [at 0.26 µM]
O=C1CCC[C@@H]2C[C@@]3(C[C@@H]4CCN1[C@H]24)Nc1cc(Cl)c(Cl)cc1NC3=NCc1ccccc1	15.2% [at 4.2 µM]
CCCCC(=O)c1c(O)c2ccccc2oc1=O	28.9%
O=C(Nc1ccc(F)c(Cl)c1)c1ccccc1NC(=O)C1CCCCC1C(=O)O (stereo not given)	26.5%
O=C(O)CCN1C(=O)/C(=C\c2cccc(OCC(=O)Nc3ccc(Cl)cc3)c2)SC1=S	38%
O=S(=O)(/N=C(/Nc1nc2ccccc2s1)c1ccccc1)c1ccccc1	34.6% [at 16 µM]
Clc1ccc(CSc2ncn(-c3ccccc3)n2)cc1	27%
Cc1cc(C)n2nc(SCc3nnc(SCc4ccccc4C)s3)nc2n1	26.5%
CN(C)Cc1c(O)ccc2c(=O)c(-c3ccc(Cl)cc3)coc12	24.4%
C[C@H](CO)N1C[C@H](C)[C@@H](CN(C)C(=O)Nc2ccc3c(c2)OCO3)Oc2c(NS(=O)(=O)c3cn(C)cn3)cccc2C1=O	30.6%
COc1ccc2c(c1OC)C(=O)OC2Nc1nc(-c2cc3cc([N+](=O)[O-])ccc3oc2=O)cs1 (stereo not given)	38.4%
O=C(NN=C1CCCC1)c1ccccc1O	17.2% [at 4.2 µM]
CCOc1ccc(/C=N/NC(=O)c2ccccc2O)cc1CN1CC2CC(C1)c1cccc(=O)n1C2 (stereo not given)	21.1% [at 16 µM]
C[C@H](CO)N1C[C@H](C)[C@H](CN(C)C(=O)Nc2ccccc2)OCCCC[C@H](C)Oc2ccc(NC(=O)Nc3ccc4c(c3)OCO4)cc2C1=O	-15.5% [at 0.26 µM]
COc1ccc(-c2noc(C3CCCN(C(=O)Nc4ccccc4)C3)n2)cc1 (stereo not given)	16.1%
C[C@H]1CN([C@@H](C)CO)C(=O)c2cc(NC(=O)Cc3ccccc3)ccc2O[C@H]1CN(C)C(=O)Nc1ccc2c(c1)OCO2	21% [at 0.5 µM]
CN(C)c1ccc(C(=O)Nc2cccc(S(=O)(=O)NC3=NCCCCC3)c2)cc1	11.6% [at 16 µM]
CCOC(=O)C1CCN(Cc2nc3ccc([N+](=O)[O-])cc3c(=O)n2-c2ccc(OC)cc2OC)CC1	8.71% [at 4.2 µM]
COc1ccc(CCC(=O)N/N=C/c2ccc3c(c2)OCO3)cc1	7.2%
O=C(Nc1cccc(F)c1)Nc1cccc(Cl)c1	39.5% [at 16 µM]

SMILES	max activity
COc1ccc(NC(=O)Nc2cccc3c2O[C@@H](CN(C)C(=O)Nc2cccc4ccccc24)[C@H](C)CN([C@@H](C)CO)C3=O)cc1	22.8%
C[C@H]1CN([C@@H](C)CO)C(=O)c2cc(NS(=O)(=O)c3ccc(F)cc3)ccc2O[C@@H]1CN(C)C(=O)Nc1ccc2c(c1)OCO2	3.44% [at 4.2 µM]
C[C@H](CO)N1C[C@H](C)[C@H](CN(C)C(=O)NC2CCCCC2)OCCCC[C@H](C)Oc2ccc(NC(=O)Nc3ccc4c(c3)OCO4)cc2C1=O	27%
C[C@H]1CCCCO[C@H](CN(C)C(=O)NC2CCCCC2)[C@@H](C)CN([C@@H](C)CO)C(=O)c2cc(NC(=O)Nc3ccc4c(c3)OCO4)ccc2O1	10.1%
Cc1c(Cl)cccc1N1C(=O)CC(N(O)c2ccccc2)C1=O (stereo not given)	13.3%
Cc1ccc(S(=O)(=O)Nc2cccc3c2O[C@H](CN(C)C(=O)Nc2ccc4c(c2)OCO4)[C@@H](C)CN([C@H](C)CO)C3=O)cc1	-41% [at 16 µM]
O=C(OCc1ccccc1)N1CCC2CC1c1ccc(/C=C/CCCCl)cc12 (stereo not given)	-25.2% [at 16 µM]
C[C@@H]1CN([C@@H](C)CO)C(=O)c2cccc(NC(=O)Nc3ccccc3)c2O[C@H]1CN(C)C(=O)Nc1ccc2c(c1)OCO2	-14.4%
C[C@H]1CN([C@@H](C)CO)C(=O)c2cccc(NC(=O)Nc3ccccc3)c2O[C@@H]1CN(C)C(=O)Nc1ccc2c(c1)OCO2	-6.52%
Cc1ccc(S(=O)(=O)Nc2cccc3c2O[C@@H](CN(C)C(=O)Nc2ccc4c(c2)OCO4)[C@H](C)CN([C@@H](C)CO)C3=O)cc1	-16.1%
C[C@@H]1CN([C@H](C)CO)C(=O)c2cccc(NC(=O)Nc3ccc4c(c3)OCO4)c2O[C@H]1CN(C)Cc1ccccc1	36.6% [at 0.26 µM]
CO[C@@H]1CN(C)C(=O)c2ccc(NC(=O)Nc3cccc(F)c3)cc2OC[C@@H](C)N(C(=O)Nc2c(C)noc2C)C[C@H]1C	7.7% [at 0.56 µM]
O=C(NCc1cccs1)c1cc2c(s1)-c1ccccc1OC2	20.6% [at 8 µM]
CCCOc1c(Br)cc(C2C3=C(CCCC3=O)N(CC)C3=C2C(=O)CCC3)cc1OC	-53.8% [at 16 µM]
Cc1ccc(CN2CN(S(=O)(=O)c3cccs3)c3nc4ccccc4nc32)cc1	-38.8%
O=C(O)c1ccc(NCc2cccnc2)cc1	12.2%
C[C@@H]1CN([C@@H](C)CO)C(=O)c2c(c3ccccc3n2C)-c2ccccc2CO[C@@H]1CN(C)C(=O)Nc1ccc2c(c1)OCO2	-11.1%
C[C@@H]1CCCCO[C@@H](CN(C)S(=O)(=O)c2cn(C)cn2)[C@@H](C)CN([C@@H](C)CO)C(=O)c2cc(NC(=O)Nc3ccc4c(c3)OCO4)ccc2O1	3.24% [at 30 µM]
CC1CCN(c2ccc(C(=O)NCc3cccs3)cn2)CC1	20.2% [at 8 µM]
COc1ccc(CN2C[C@@H](C)[C@H](OC)CN(C)C(=O)c3ccc(NC(=O)c4nc5ccccc5s4)cc3OC[C@H]2C)cc1	13.2% [at 3.8 µM]
COc1ccc(N(CCC(=O)NCCc2ccccc2)S(=O)(=O)c2ccc(C)cc2C)cc1	24.7% [at 8 µM]
